Measurements as given in PubChem BioAssay (Tox21).
Where “and” joins values, the source holds several entries; their conditions need not be identical. Equal values may be shown once. Calls of active or inactive are those of the source. Unless noted, the call rests on the fitted dose curve. Positions of bridges follow the written chain, without caps; N, C: chain ends. Non-standard residues stand in square brackets, D forms with d. Residues, ends and D or L forms follow the SMILES beside them. *: point of attachment. Dab(CH2SO3H) = N[C@@H](CCNCS(=O)(=O)O)C(=O)O; X3 = CC[C@@H](C)CCCCC(=O)*; Dab = NCC[C@H](N)C(=O)O

The compounds below were run on thyroid hormone receptor (rat, GH3 cells) (assay: qHTS assay to identify small molecule agonists of the thyroid receptor (TR) signaling pathway (AID 743066)). Details: GH3.TRE-Luc cells, TR agonist luciferase, 24 h; series mostly up to 83.9 µM; activation: at the top concentration.
On the % scale 0 is the no-effect control and ±100 the full control effect.

SMILES	Potency	activation
CC[C@H]1OC(=O)[C@H](C)C(=O)[C@H](C)[C@@H](O[C@@H]2O[C@H](C)C[C@H](N(C)C)[C@H]2O)[C@](C)(OC)C[C@@H](C)C(=O)[C@H](C)[C@H]2N(CCCCn3cnc(-c4cccnc4)c3)C(=O)O[C@]12C	inactive	–
O=P(O)(O)OP(=O)(O)OP(=O)(O)O	–	1.56% (inactive)
NC[C@@H]1CC[C@@H](N)[C@@H](O[C@H]2[C@H](O)[C@@H](O[C@H]3O[C@H](CO)[C@@H](O)[C@H](N)[C@H]3O)[C@H](N)C[C@@H]2N)O1	–	1.21% (inactive)
CC(=O)OCC(=O)[C@@]1(O)CC[C@H]2[C@@H]3CCC4=CC(=O)CC[C@]4(C)C3=CC[C@@]21C	–	0.412% (inactive)
COc1c(Br)cc(Br)c(C)c1Br	–	0.288% (inactive)
CC12CCC(C[N+](C)(CCC[N+](C)(C)C)C1)C2(C)C (stereo not drawn)	–	-0.439% (inactive)
O=C1c2c(O)cccc2[C@H]([C@@H]2O[C@H](CO)[C@@H](O)[C@H](O)[C@H]2O)c2cc(CO)cc(O)c21	inactive	–
NCC(O)CC(=O)O (stereo not drawn)	–	0.313% (inactive)
CCOc1ccc(S(=O)(=O)O)c2cccnc12	–	1.77% (inactive)
CC12CCC(C1)C(C)(C)C2=O (stereo not drawn)	–	0.244% (inactive)
CN1C(=O)C[C@@H](C(=O)N[C@@H](Cc2cnc[nH]2)C(=O)N2CCC[C@H]2C(N)=O)NC1=O	–	2.13% (inactive)
NC[C@H]1O[C@H](O[C@H]2[C@H](O)[C@@H](O[C@H]3O[C@H](CO)[C@@H](O)[C@H](N)[C@H]3O)[C@H](N)C[C@@H]2N)[C@H](N)C[C@@H]1O	–	0.277% [at 39.4 µM] (inactive)
NCC[C@H](O)C(=O)N[C@@H]1C[C@H](N)[C@@H](O[C@H]2O[C@H](CN)CC[C@H]2N)[C@H](O)[C@H]1O[C@H]1O[C@H](CO)[C@@H](O)[C@H](N)[C@H]1O	–	1.19% (inactive)
C=CC[N@@+]12CC[C@@]34c5ccccc5N5/C=C6/[C@H]7C[C@H]8[C@@]9(CC[N@@+]8(CC=C)C/C7=C/CO)c7ccccc7N(/C=C(/[C@@H](C[C@@H]31)/C(=C\CO)C2)[C@H]54)[C@@H]69	–	0.809% [at 39.4 µM] (inactive)
CC(C)Cc1ccc([C@H](C)C(=O)O)cc1	–	-1.31% (inactive)
FC(F)(F)C(F)(F)C(F)(F)C(F)(F)C(F)(F)F	–	-0.325% (inactive)
COc1ccc(/C=N/NC(=O)c2ccncc2)c(C(=O)O)c1OC	–	0.732% (inactive)
Cc1cc(-c2ccc(N=Nc3ccc4c(S(=O)(=O)O)cc(S(=O)(=O)O)c(N)c4c3O)c(C)c2)ccc1N=Nc1ccc2c(S(=O)(=O)O)cc(S(=O)(=O)O)c(N)c2c1O	inactive	–
CC(C)c1ncc([N+](=O)[O-])n1C	–	1.71% (inactive)
CC[C@H](C)C(=O)O[C@H]1CCC=C2C=C[C@H](C)[C@H](CC[C@@H]3C[C@@H](O)CC(=O)O3)[C@H]21	–	-2.4% (inactive)
CN(C)CCc1c[nH]c2ccc(Cn3cncn3)cc12	–	0.527% (inactive)
C/C=C/C1=C(C(=O)O)N2C(=O)[C@@H](NC(=O)[C@H](N)c3ccc(O)cc3)[C@H]2SC1	–	1.36% (inactive)
O=C1C2CC3CC1CC(O)(C3)C2	–	2.01% (inactive)
CC[C@@H](C)CCCCC(=O)N[C@@H](CCNCS(=O)(=O)O)C(=O)N[C@H](C(=O)N[C@@H](CCNCS(=O)(=O)O)C(=O)N[C@H]1CCNC(=O)[C@H]([C@@H](C)O)NC(=O)[C@H](CCNCS(=O)(=O)O)NC(=O)[C@H](CCNCS(=O)(=O)O)NC(=O)[C@H](CC(C)C)NC(=O)[C@@H](CC(C)C)NC(=O)[C@H](CCNCS(=O)(=O)O)NC1=O)[C@@H](C)O (X3-[Dab(CH2SO3H)]T[Dab(CH2SO3H)][Dab][Dab(CH2SO3H)][dL]L[Dab(CH2SO3H)][Dab(CH2SO3H)]T; lactam 4-C)	–	-0.794% (inactive)
CCC(NC(C)C)C(O)c1ccc(O)c(O)c1 (stereo not drawn)	–	0.481% (inactive)
CCCCCCCCCC[N+](C)(CCCCCCCCCC)CCC[Si](OC)(OC)OC	–	0.612% (inactive)
O=C1CCC(c2ccc(-n3ccnc3)cc2)=NN1	–	0.584% (inactive)

These compounds were tested against Estrogen receptor (Homo sapiens) (UniProt P03372) (assay: qHTS assay to identify small molecule antagonists of the estrogen receptor alpha (ER-alpha) signaling pathway (AID 743069; active means well fitted curve in the direction sought with a large enough effect in the signal ratio in the repeat runs, not every such curve was filed as active; inconclusive means weak or mixed curves, or effect the other way; inactive means no such curve, though single readings can be large or run the other way; the % refers to the signal ratio; further: potency means the concentration at half of the fitted maximal effect)). Details: HEK293 ER-alpha-UAS-bla, beta-lactamase ratio, antagonist mode; series mostly up to 69.4 µM; activity, negative = inhibition: at the top concentration.
Chain of Estrogen receptor (Homo sapiens) (P03372 whole entry, looked up): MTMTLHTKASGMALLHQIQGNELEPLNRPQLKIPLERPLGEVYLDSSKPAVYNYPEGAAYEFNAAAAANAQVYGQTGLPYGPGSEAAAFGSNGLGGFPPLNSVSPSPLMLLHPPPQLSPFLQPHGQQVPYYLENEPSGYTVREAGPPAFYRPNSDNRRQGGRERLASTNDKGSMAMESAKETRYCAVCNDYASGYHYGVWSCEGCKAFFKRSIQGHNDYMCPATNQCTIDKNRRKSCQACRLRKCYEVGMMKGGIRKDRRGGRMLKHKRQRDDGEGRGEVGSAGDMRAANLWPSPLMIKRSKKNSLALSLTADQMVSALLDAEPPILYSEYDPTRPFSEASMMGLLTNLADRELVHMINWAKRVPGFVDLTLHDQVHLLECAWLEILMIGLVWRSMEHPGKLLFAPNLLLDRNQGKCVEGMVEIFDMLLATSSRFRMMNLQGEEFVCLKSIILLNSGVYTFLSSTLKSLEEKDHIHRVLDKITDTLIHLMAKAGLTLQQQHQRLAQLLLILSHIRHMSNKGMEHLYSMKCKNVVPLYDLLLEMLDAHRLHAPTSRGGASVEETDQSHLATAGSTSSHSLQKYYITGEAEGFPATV
How it was run: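 Fluorescence intensity from a beta-lactamase FRET substrate served as the read-out. Cells: HEK293 with stably integrated ER-alpha-UAS-bla reporter. Agonist 17beta-estradiol was co-added with compounds; incubation 18 hr at 37C, substrate 2 hr at room temperature.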

SMILES	Potency	activity, negative = inhibition
CC[C@H]1OC(=O)[C@H](C)C(=O)[C@H](C)[C@@H](O[C@@H]2O[C@H](C)C[C@H](N(C)C)[C@H]2O)[C@](C)(OC)C[C@@H](C)C(=O)[C@H](C)[C@H]2N(CCCCn3cnc(-c4cccnc4)c3)C(=O)O[C@]12C	inactive	–
O=P(O)(O)OP(=O)(O)OP(=O)(O)O	–	-0.411% (inactive)
NC[C@@H]1CC[C@@H](N)[C@@H](O[C@H]2[C@H](O)[C@@H](O[C@H]3O[C@H](CO)[C@@H](O)[C@H](N)[C@H]3O)[C@H](N)C[C@@H]2N)O1	–	16.5% (inactive)
CC(=O)OCC(=O)[C@@]1(O)CC[C@H]2[C@@H]3CCC4=CC(=O)CC[C@]4(C)C3=CC[C@@]21C	–	24.6% (inactive)
CC12CCC(C[N+](C)(CCC[N+](C)(C)C)C1)C2(C)C (stereo not drawn)	–	3.28% (inactive)
O=C1c2c(O)cccc2[C@H]([C@@H]2O[C@H](CO)[C@@H](O)[C@H](O)[C@H]2O)c2cc(CO)cc(O)c21	inactive	–
NCC(O)CC(=O)O (stereo not drawn)	–	-7.15% (inactive)
CCOc1ccc(S(=O)(=O)O)c2cccnc12	–	15.2% (inactive)
CC12CCC(C1)C(C)(C)C2=O (stereo not drawn)	–	-4.89% (inactive)
CN1C(=O)C[C@@H](C(=O)N[C@@H](Cc2cnc[nH]2)C(=O)N2CCC[C@H]2C(N)=O)NC1=O	–	3.29% (inactive)
NC[C@H]1O[C@H](O[C@H]2[C@H](O)[C@@H](O[C@H]3O[C@H](CO)[C@@H](O)[C@H](N)[C@H]3O)[C@H](N)C[C@@H]2N)[C@H](N)C[C@@H]1O	–	2.38% [at 32.6 µM] (inactive)
CC1(C)S[C@@H]2[C@H](NC(=O)[C@@H](NC(=O)N3CCNC3=O)c3ccccc3)C(=O)N2[C@H]1C(=O)O	–	-5.43% [at 32.6 µM] (inactive)
CC(C)Cc1ccc([C@H](C)C(=O)O)cc1	–	-22.3% (inactive)
FC(F)(F)C(F)(F)C(F)(F)C(F)(F)C(F)(F)F	–	-5.95% (inactive)
COc1ccc(/C=N/NC(=O)c2ccncc2)c(C(=O)O)c1OC	–	3.83% (inactive)
Cc1cc(-c2ccc(N=Nc3ccc4c(S(=O)(=O)O)cc(S(=O)(=O)O)c(N)c4c3O)c(C)c2)ccc1N=Nc1ccc2c(S(=O)(=O)O)cc(S(=O)(=O)O)c(N)c2c1O	inactive	–
C/C=C/C1=C(C(=O)O)N2C(=O)[C@@H](NC(=O)[C@H](N)c3ccc(O)cc3)[C@H]2SC1	–	4.43% (inactive)
O=C1C2CC3CC1CC(O)(C3)C2	–	3.78% (inactive)
COC(=O)C[C@](O)(CCCC(C)(C)O)C(=O)O[C@@H]1C(OC)=CC23CCCN2CCc2cc4c(cc2[C@H]13)OCO4 (stereo partly drawn)	674 nM [inconclusive] (active) and 1.2 µM [inconclusive] (active)	–
CC[C@@H](C)CCCCC(=O)N[C@@H](CCNCS(=O)(=O)O)C(=O)N[C@H](C(=O)N[C@@H](CCNCS(=O)(=O)O)C(=O)N[C@H]1CCNC(=O)[C@H]([C@@H](C)O)NC(=O)[C@H](CCNCS(=O)(=O)O)NC(=O)[C@H](CCNCS(=O)(=O)O)NC(=O)[C@H](CC(C)C)NC(=O)[C@@H](CC(C)C)NC(=O)[C@H](CCNCS(=O)(=O)O)NC1=O)[C@@H](C)O (X3-[Dab(CH2SO3H)]T[Dab(CH2SO3H)][Dab][Dab(CH2SO3H)][dL]L[Dab(CH2SO3H)][Dab(CH2SO3H)]T; lactam 4-C)	–	15.2% (inactive)
O=C1CCC(c2ccc(-n3ccnc3)cc2)=NN1	–	2.22% (inactive)
